Test [1] in a line: NCI Yeast Anticancer Drug Screen. Data for the rad50 strain (AID 155).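 Also: 0% = growth of vehicle-only cultures of the same strain.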 The conditions noted are these: S. cerevisiae rad50 strain growth inhibition; at 50.0 µM; active compounds read high. In a few lines:
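A DNA repair-deficient yeast mutant serves as the test organism; compound-induced growth inhibition is calculated against vehicle-treated cells.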

Test [2] can be described thus: NCI Yeast Anticancer Drug Screen. Data for the mec2-1 strain (AID 157). Conditions: S. cerevisiae mec2-1 strain, at 50.0 µM, active compounds read high. A digest of the protocol: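 Test agents were screened against the mec2-1 yeast strain, with defined DNA repair or cell cycle alteration. Growth was scored as inhibition against vehicle-only controls.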
A short description of test [3]: NCI Yeast Anticancer Drug Screen. Data for the sgs1 mgt1 strain (AID 161).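 Also: 0% = growth of cultures given vehicle only.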 The conditions noted are these: S. cerevisiae sgs1 mgt1 strain, at 50.0 µM, active compounds read high. In a few lines:
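Inhibition of yeast growth, normalised to vehicle-treated controls, is reported for a strain bearing genetic alterations in DNA damage repair.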

The nature of test [4]: NCI Yeast Anticancer Drug Screen. Data for the cln2 rad14 strain (AID 165).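 Also: 0% = growth equal to vehicle treated cultures.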 The conditions noted are these: S. cerevisiae cln2 rad14 strain, at 50.0 µM, active compounds read high. In a few lines: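 Growth of compound-exposed yeast (cln2 rad14 genotype) measured and expressed as inhibition relative to vehicle.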
Test [5] is described as follows: NCI Yeast Anticancer Drug Screen. Data for the bub3 strain (AID 167). Conditions: S. cerevisiae bub3 mutant strain, at 50.0 µM, active compounds read high. A digest of the protocol:
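Inhibition values come from growth of compound-treated mutant yeast normalised to vehicle-treated controls.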

Test [6] in a line: NCI Yeast Anticancer Drug Screen. Data for the mlh1 rad18 strain (AID 175). Conditions: S. cerevisiae mlh1 rad18 strain growth inhibition; at 50.0 µM; active compounds read high. A digest of the protocol:
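In this whole-cell yeast screen, a strain with altered DNA damage repair is challenged with compound, and its growth is measured against matched vehicle-treated controls.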

These results are taken from PubChem BioAssay (NCI).

About 79,000 compounds went through this panel and 15% of them were active in at least one assay; those are over-represented in the sample as a whole. Values without a mark were called inactive. Active and inactive are the calls of the source. Rule as the data show it: active = growth inhibition above about 70%; inactive = the rest.

Take `CC(O)C(O)C(O)CO` (stereo unspecified): the growth inhibition in test [1] is 6.1%; in test [2], 18.4%; in test [3], -3.85%; in test [4], 19.8%; in test [5] it was 24.4%; in test [6] it was 8.95%.

As for `CCCCCOc1nc2c(c(=O)n(C)c(=O)n2C)n1C`, the growth inhibition is -0.4% in test [1]; -2.55% in test [2]; 4.65% in test [3]; -17.6% in test [4]; 3.45% in test [5]; 0.85% in test [6].

As for `O=C(O)CSc1c(Cl)c(=O)oc2ccc(Cl)cc12`, the growth inhibition was 30.3% in test [1]; -6.6% in test [2]; 20.2% in test [3]; -2% in test [4]; 17% in test [5]; 43.9% in test [6].

Turning to `CSc1ccc2c(c1)Cc1cc(N)ccc1-2`, the growth inhibition in test [1] was 3.9%; in test [2], 10.6%; in test [3], 12.1%; in test [4], 3.4%; in test [5] it was -26.7%; in test [6], 10.8%.

As to `CCOc1cccc(/C=N/N=C2\C(=O)Nc3c(Cl)cc(Cl)cc32)c1O`, the growth inhibition is 22.2% in test [1]; 15.6% in test [2]; 39.9% in test [3]; 40.8% in test [4]; 34.1% in test [5]; 83.2% (active) in test [6].

For the compound `CCN(CC)C(=O)c1cc([N+](=O)[O-])c(=O)n2c1[nH]c1ccccc12`, the growth inhibition is -17.9% in test [1]; 6.8% in test [2]; -59.6% in test [3]; 23.1% in test [4]; -18.5% in test [5]; -5.85% in test [6].

Take `O=C1OCCC1(Cc1ccc(Cl)cc1)Cc1ccc(Cl)cc1`: the growth inhibition in test [1] was -16.1%; in test [2], -22.9%; in test [3], -4.7%; in test [4], 10.4%; in test [5], 1.45%; in test [6], -3.05%.

For the compound `O=c1c2ccccc2n2nnc3ccc(NCCNCCO)c1c32`, the growth inhibition in test [1] was -15.1%; in test [2], 2.8%; in test [3] it was -0.7%; in test [4], 23.3%; in test [5], -0.45%; in test [6], -1.3%.

Turning to `O=C1C(=O)c2ccccc2C(O)=C1c1ccc(Br)cc1`, the growth inhibition was 8.85% in test [1]; -9.5% in test [2]; -2.8% in test [3]; -4.9% in test [4]; -3.65% in test [5]; -8.9% in test [6].

Consider `C=CCSS/C=C/CS(=O)CC=C` (stereo unspecified), for which the growth inhibition was 22.6% in test [1]; 54% in test [2]; 75.3% (active) in test [3]; 32% in test [4]; 78.3% (active) in test [5]; -19.3% in test [6].

Consider `CC#CCCC1CCCCNC1=O` (stereo unspecified), for which the growth inhibition is 0.8% in test [1]; -16.9% in test [2]; 27.1% in test [3]; 12.1% in test [4]; 26.5% in test [5]; 3.7% in test [6].

As for `Nc1ncnc2c1S(=O)(=O)NCN2`, the growth inhibition in test [1] was 5.05%; in test [2], -15.8%; in test [3] it was 0.45%; in test [4] it was -17.3%; in test [5], -3.15%; in test [6], -11.7%.

As to `c1csc(C(NC2=NCCO2)C2CC2)c1` (stereo unspecified), the growth inhibition in test [1] is -32.9%; in test [2], -11.2%; in test [3], -22.9%; in test [4], -25.1%; in test [5], -27.5%; in test [6], 41.8%.

With `CCC(C)NC(=O)Nc1ccccc1` (stereo unspecified), the growth inhibition in test [1] was 13.3%; in test [2] it was 8.95%; in test [3] it was -0.65%; in test [4] it was 3.9%; in test [5], -2.45%; in test [6], 6.35%.

`Cc1ccc(/C=C/C(=O)c2sc(C(N)=S)nc2C)cc1`: the growth inhibition in test [1] is 35.9%; in test [2], 14.2%; in test [3] it was 8.15%; in test [4], 16.3%; in test [5] it was 11.2%; in test [6], 39%.

With `CNC(=O)CN(CC(N)=O)C(=O)NC`, the growth inhibition in test [1] is -29.5%; in test [2] it was -20.3%; in test [3], -27.6%; in test [4], 0.65%; in test [5], -23%; in test [6] it was -35%.

In the case of `Nc1cc(C(=O)c2ccccc2C(=O)O)ccc1Cl`, the growth inhibition in test [1] was -34.3%; in test [2] it was -46.7%; in test [3] it was -8.3%; in test [4], 6.65%; in test [5] it was -28.8%; in test [6], -15.9%.

With `O=C1C(=O)C(CCc2ccccc2)C(=O)/C1=C\c1ccccc1` (stereo unspecified), the growth inhibition in test [1] is 4.4%; in test [2] it was 17.6%; in test [3] it was 10.6%; in test [4], -10.4%; in test [5], -6.55%; in test [6] it was 20.2%.

On to `NC(=S)SC1=NNC2(C(=O)N1)c1ccccc1-c1ccccc12`, for which the growth inhibition in test [1] was -11.6%; in test [2] it was -33.6%; in test [3], 14.2%; in test [4], -6.7%; in test [5], 5.7%; in test [6] it was 14.6%.

`Cc1nc2cc(N)c(F)cc2[nH]1`: the growth inhibition was -14.6% in test [1]; -6.95% in test [2]; 21.4% in test [3]; 12.8% in test [4]; 16.4% in test [5]; -0.1% in test [6].

Turning to `Cc1[nH]c(=O)c(C#N)c(C)c1-c1ccccc1`, the growth inhibition is 16.8% in test [1]; -3.9% in test [2]; -4.9% in test [3]; 4.9% in test [4]; -0.75% in test [5]; 1.85% in test [6].

As to `CCOC(=O)C(O)(C#CC(C)C)C1CCCC1` (stereo unspecified), the growth inhibition in test [1] is -15%; in test [2], 13%; in test [3] it was -4.65%; in test [4], 5%; in test [5], -6.4%; in test [6], -6.65%.

Turning to `O=C1OC(=O)C2C1C1c3ccccc3C2(Br)c2ccccc21` (stereo unspecified), the growth inhibition was -3.15% in test [1]; 13.7% in test [2]; -0.45% in test [3]; -6.05% in test [4]; 3.55% in test [5]; 7.65% in test [6].

As for `CCN(CC)Cc1cc(-n2cnc3c(=S)nc[nH]c32)ccc1O`, the growth inhibition in test [1] was -3.15%; in test [2], -12.4%; in test [3], -8.8%; in test [4], 3.45%; in test [5] it was -5.65%; in test [6], -3.2%.

Turning to `CCCCCCCCCCCCCCCCCCCCCCCCCCCCCCCCCCCCSC(=N)N`, the growth inhibition in test [1] was 8.25%; in test [2] it was 0.45%; in test [3], 3.8%; in test [4], -7.05%; in test [5], -0.25%; in test [6], 12.8%.

As for `CCC(=O)c1c(NOC2OCC(OC(C)=O)C(OC(C)=O)C2OC(C)=O)nc(OC)n(C)c1=O` (stereo unspecified), the growth inhibition in test [1] was -18.3%; in test [2], -0.65%; in test [3], -35.2%; in test [4], 9.6%; in test [5], -24.8%; in test [6], -11.5%.

For the compound `CC1CC(C)(C)NC(C2CCC=CO2)O1` (stereo unspecified), the growth inhibition was 5.2% in test [1]; -3.9% in test [2]; -7% in test [3]; -20.6% in test [4]; -18.6% in test [5]; 5.9% in test [6].

`COc1ccc(C(O)Cc2ccccc2)cc1` (stereo unspecified): the growth inhibition in test [1] is -4.9%; in test [2], -19.4%; in test [3], 5.6%; in test [4] it was -16.9%; in test [5], -18.4%; in test [6], -6.4%.

Take `CC(C)C(N)C(=O)NC(C(=O)O)C(C)C` (stereo unspecified): the growth inhibition is 12.8% in test [1]; -9.35% in test [2]; -4.3% in test [3]; -19.5% in test [4]; -0.6% in test [5]; 19.3% in test [6].

`CC12CCC(=O)OC1(C)OC(=O)CC2` (stereo unspecified): the growth inhibition is 10.4% in test [1]; 17.1% in test [2]; 2.85% in test [3]; -5.75% in test [4]; 7.7% in test [5]; -7.7% in test [6].

With `O=c1ncccn1C1OC(CO)C(O)C1F` (stereo unspecified), the growth inhibition in test [1] was 4.75%; in test [2], -6.7%; in test [3] it was 9.5%; in test [4], -7.15%; in test [5], 3.75%; in test [6], -1.7%.

As for `CCn1c(C)[n+](CC)c2ccc(C(C)=O)cc21`, the growth inhibition in test [1] was -0.35%; in test [2], -19.7%; in test [3] it was -3.95%; in test [4], 8.95%; in test [5], 2.55%; in test [6] it was -8.75%.

For `CCN(CC)CC1CCCCN1` (stereo unspecified), the growth inhibition in test [1] was -10.1%; in test [2] it was -15.7%; in test [3] it was 1.95%; in test [4], 29.6%; in test [5], 1.4%; in test [6], 2.55%.

`COc1cc(C(Nc2ccccn2)c2cc3c(cc2O)OCO3)cc(OC)c1O` (stereo unspecified): the growth inhibition in test [1] is 28.2%; in test [2], 46.5%; in test [3], 39.3%; in test [4], 30.9%; in test [5] it was 15.7%; in test [6], 24.2%.

As for `COc1nc(NC2OC(CO)C(O)C(O)C2O)c(C=O)c(=O)n1C` (stereo unspecified), the growth inhibition in test [1] was 2.45%; in test [2], -6.55%; in test [3] it was -16.1%; in test [4] it was 9.9%; in test [5], -7.3%; in test [6], -7.4%.

With `COC(=O)CCC(=O)Nc1ccc(Cl)cc1C`, the growth inhibition in test [1] is -22.8%; in test [2], -9.45%; in test [3] it was -19.9%; in test [4], -6.5%; in test [5], -60%; in test [6] it was -21.2%.

In the case of `CCCNCCCCC(C)Nc1cc(OC)cc2cccnc12` (stereo unspecified), the growth inhibition was 7.1% in test [1]; -14.8% in test [2]; -15.6% in test [3]; -21.1% in test [4]; 8.2% in test [5]; 23.9% in test [6].

Consider `COc1ccc(O)c(C(=O)O)c1`, for which the growth inhibition was -20.2% in test [1]; -12.3% in test [2]; -7.55% in test [3]; 12.6% in test [4]; -3.35% in test [5]; 2.15% in test [6].

`CC(C)(C)c1[nH]ncc1CCC(=O)Nc1ccc(Cl)cc1Cl`: the growth inhibition was -0.6% in test [1]; -1.95% in test [2]; -5.85% in test [3]; 1.1% in test [4]; -16.1% in test [5]; 4.05% in test [6].

As for `COC(=O)Cc1oc(=O)n(-c2ccccc2)c(=O)c1C(=O)OC`, the growth inhibition is 6.75% in test [1]; -3.05% in test [2]; 2.05% in test [3]; -10.5% in test [4]; 10.1% in test [5]; -3.6% in test [6].

With `Cc1[nH]c2ccccc2c1C(c1cc(Cl)cc(Cl)c1O)c1c(C)[nH]c2ccccc12`, the growth inhibition in test [1] was 29.8%; in test [2], 26.1%; in test [3], 25.8%; in test [4], -1.9%; in test [5], -5.05%; in test [6], 37.8%.
